Results: PubChem BioAssay (EPA / NIEHS)
Activity calls are given as the source filed them. How the source made its calls: active means hit-call score of the fitted dose curve at least 0.9, where 1 is the maximum; inactive means score below 0.9.

Columns and labels:
Conditions in all cases: mRNA level, 48 h; actives raise or lower the signal
[1] = read-out: Paternally Expressed 10 (PEG10), PEG10 (gene 23089); experiment: LTEA_HepaRG_PEG10: Life Technologies and Expression Analysis (LTEA) Assay for Paternally Expressed 10 (PEG10) using HepaRG (AID 2283520)
Method in brief: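 Differentiated HepaRG cells, plated 48 h then switched to serum-free induction medium, were exposed in duplicate for 48 h to eight half-log concentrations topping at 100 uM in 0.5% DMSO. PEG10 mRNA was quantified by TaqMan qRT-PCR, normalised to ACTB, GAPDH and POLR2A.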

[2] = read-out: Protein phosphatase 2A (PPP2R4), PTPA (gene 5524); experiment: LTEA_HepaRG_PPP2R4: Life Technologies and Expression Analysis (LTEA) Assay for Protein phosphatase 2A (PPP2R4) using HepaRG (AID 2283522)
Method in brief: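 Differentiated HepaRG cells in serum-free induction medium were exposed in duplicate for 48 h to eight concentrations, top 100 uM with half-log dilutions, in 0.5% DMSO. PPP2R4 mRNA was quantified by TaqMan qRT-PCR, normalized to ACTB, GAPDH and POLR2A.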

[3] = read-out: Phosphatase and tensin (PTEN), PTEN (gene 5728); experiment: LTEA_HepaRG_PTEN: Life Technologies and Expression Analysis (LTEA) Assay for Phosphatase and tensin (PTEN) using HepaRG (AID 2283523)
Method in brief: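 Read-out is PTEN transcript level by multiplexed TaqMan qRT-PCR after 48 h chemical treatment of human HepaRG cultures in serum-free induction medium. Concentrations spanned 100 uM downward in half-log steps, 0.5% DMSO throughout; activity fitted in both directions against vehicle.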

[4] = read-out: solute carrier (SLC22A1), SLC22A1 (gene 6580); experiment: LTEA_HepaRG_SLC22A1: Life Technologies and Expression Analysis (LTEA) Assay for solute carrier (SLC22A1) using HepaRG (AID 2283524)
Method in brief: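 HepaRG (human liver line), 48 h dosing in serum-free induction medium; 8 conc., half-log down from 100 uM, 0.5% DMSO vehicle, duplicates. Endpoint: SLC22A1 mRNA, qRT-PCR, housekeeping-normalized; gain/loss fit vs DMSO.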

[5] = read-out: Pyruvate Dehydrogenase Kinase 4 (PDK4), PDK4 (gene 5166); experiment: LTEA_HepaRG_PDK4: Life Technologies and Expression Analysis (LTEA) Assay for Pyruvate Dehydrogenase Kinase 4 (PDK4) using HepaRG (AID 2283525)
Method in brief: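 In this multiplexed human HepaRG expression assay, cells are treated 48 h with test chemicals across an eight-point range starting at 100 uM. PDK4 mRNA changes, normalized to ACTB/GAPDH/POLR2A, are fitted in both directions relative to vehicle.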

[6] = read-out: NAD(P)H dehydrogenase [quinone] 1 (NQO1), NQO1 (gene 1728); experiment: LTEA_HepaRG_NQO1: Life Technologies and Expression Analysis (LTEA) Assay for NAD(P)H dehydrogenase [quinone] 1 (NQO1) using HepaRG (AID 2283526)
Method in brief: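 Differentiated HepaRG cells, plated 48 h and then switched to serum-free induction medium, were exposed in duplicate for 48 h to 8-point half-log concentrations up to 100 uM in 0.5% DMSO. mRNA measured by qRT-PCR, normalized to ACTB, GAPDH, POLR2A; bidirectional fit versus DMSO.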

[7] = read-out: Nuclear factor erythroid 2-related factor 2 (Homo sapiens) (UniProt Q16236); experiment: LTEA_HepaRG_NFE2L2: Life Technologies and Expression Analysis (LTEA) Assay for Nuclear factor erythroid 2-related factor 2 (NFE2L2) Transcription Factor using HepaRG (AID 2283527)
Method in brief: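 Transcript level of NFE2L2 is the read-out, measured by microfluidic TaqMan qRT-PCR and normalized to three housekeeping genes. Human HepaRG cultures received test chemical for 48 h at up to 100 uM in half-log steps. Gain or loss of signal is fitted relative to 0.5% DMSO.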

[8] = read-out: Signal transducer and activator of transcription 3 (Homo sapiens) (UniProt P40763); experiment: LTEA_HepaRG_STAT3: Life Technologies and Expression Analysis (LTEA) Assay for Signal transducer and activator of transcription (STAT3) using HepaRG (AID 2283529)
Method in brief: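 Read-out is STAT3 mRNA level by qRT-PCR, normalized to three housekeeping genes, in human HepaRG liver cells treated for 48 h. Concentrations ran from 100 uM downward in half-log steps; curves were fitted for gain or loss relative to 0.5% DMSO.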

[9] = read-out: solute carrier (SLCO1B1), SLCO1B1 (gene 10599); experiment: LTEA_HepaRG_SLCO1B1: Life Technologies and Expression Analysis (LTEA) Assay for solute carrier (SLCO1B1) using HepaRG (AID 2283530)
Method in brief: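 Gain or loss of SLCO1B1 mRNA is fitted against the 0.5% DMSO vehicle in human HepaRG liver cells treated 48 h at up to 100 uM in half-log steps. Expression comes from qRT-PCR normalized to endogenous controls.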

[10] = read-out: sulfotransferase 2A1 (SULT2A1), SULT2A1 (gene 6822); experiment: LTEA_HepaRG_SULT2A1: Life Technologies and Expression Analysis (LTEA) Assay for sulfotransferase 2A1 (SULT2A1) using HepaRG (AID 2283531)
Method in brief: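 Cells were plated and cultured 48 h, switched to serum-free induction medium, then dosed in duplicate for 48 h (8 concentrations, max 100 uM). RNA was isolated and SULT2A1 expression measured by qRT-PCR; gain or loss of signal fitted relative to DMSO.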

[11] = read-out: Transforming Growth Factor (TGFA), TGFA (gene 7039); experiment: LTEA_HepaRG_TGFA: Life Technologies and Expression Analysis (LTEA) Assay for Transforming Growth Factor (TGFA) using HepaRG (AID 2283532)
Method in brief: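 HepaRG (human liver line), 48 h exposure, 8 conc. half-log down from 100 uM, 0.5% DMSO vehicle, duplicates; serum-free induction medium. TGFA mRNA by TaqMan qRT-PCR, ACTB/GAPDH/POLR2A normalization; gain/loss fit vs DMSO.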

[12] = read-out: Transforming Growth Factor (TGFB1), TGFB1 (gene 7040); experiment: LTEA_HepaRG_TGFB1: Life Technologies and Expression Analysis (LTEA) Assay for Transforming Growth Factor (TGFB1) Transporter using HepaRG (AID 2283533)
Method in brief: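 Expression change of TGFB1 in human HepaRG cells is measured after a 48 h chemical exposure, up to 100 uM in 0.5% DMSO vehicle. Curves are fitted in both directions relative to the DMSO baseline.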

TIMP1, TIMP1 (gene 7076) = experiment: LTEA_HepaRG_TIMP1: Life Technologies and Expression Analysis (LTEA) Assay for TIMP1 using HepaRG (AID 2283534);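 further: TaqMan qRT-PCR signal normalized to ACTB GAPDH and POLR2A housekeeping genes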
Method in brief: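 We dosed human liver HepaRG cultures for 48 hours with up to 100 uM test chemical and measured TIMP1 expression by qRT-PCR. Activity in either direction is fitted relative to the 0.5% DMSO vehicle.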

[13] = read-out: Tumor necrosis factor receptor 1 (TNFRSF1A), TNFRSF1A (gene 7132); experiment: LTEA_HepaRG_TNFRSF1A: Life Technologies and Expression Analysis (LTEA) Assay for Tumor necrosis factor receptor 1 (TNFRSF1A) using HepaRG (AID 2283535)
Method in brief: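 Expression of TNFRSF1A in human HepaRG liver cells was measured by qRT-PCR 48 h after chemical dosing (maximum 100 uM). Bidirectional curve fitting used 0.5% DMSO as baseline.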

[14] = read-out: Thyroid Hormone Responsive (THRSP), THRSP (gene 7069); experiment: LTEA_HepaRG_THRSP: Life Technologies and Expression Analysis (LTEA) Assay for Thyroid Hormone Responsive (THRSP) using HepaRG (AID 2283536)
Method in brief: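 mRNA induction or loss relative to 0.5% DMSO vehicle was fitted bidirectionally across an eight-point curve whose highest exposure was 100 uM. Human HepaRG liver cells received chemicals in duplicate over 48 h before RNA extraction.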

[15] = read-out: Cellular tumor antigen p53 (Homo sapiens) (UniProt P04637); experiment: LTEA_HepaRG_TP53: Life Technologies and Expression Analysis (LTEA) Assay for Tumor Protein P53 (TP53) using HepaRG (AID 2283537)
Method in brief: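 HepaRG, 48 h exposure, top 100 uM, half-log 8-point, 0.5% DMSO vehicle, duplicates. Read: TP53 mRNA by TaqMan qRT-PCR, normalised to ACTB/GAPDH/POLR2A; bidirectional fit vs DMSO.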

[16] = read-out: UDP glucuronosyltransferase (UGT1A1), UGT1A1 (gene 54658); experiment: LTEA_HepaRG_UGT1A1: Life Technologies and Expression Analysis (LTEA) Assay for UDP glucuronosyltransferase (UGT1A1) using HepaRG (AID 2283538)
Method in brief: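 Differentiated human HepaRG cells in serum-free induction medium were exposed in duplicate for 48 h to eight half-log concentrations up to 100 uM in 0.5% DMSO. UGT1A1 mRNA was quantified by TaqMan qRT-PCR, normalized to ACTB, GAPDH and POLR2A, and fitted bidirectionally against DMSO.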

[17] = read-out: UDP glucuronosyltransferase (UGT1A6), UGT1A6 (gene 54578); experiment: LTEA_HepaRG_UGT1A6: Life Technologies and Expression Analysis (LTEA) Assay for UDP glucuronosyltransferase (UGT1A6) using HepaRG (AID 2283539)
Method in brief: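 Endpoint is UGT1A6 transcript induction or loss in a human liver cell line, quantified by TaqMan qRT-PCR 48 h after dosing. Concentrations ran from 100 uM downward in half-log steps in 0.5% DMSO; activity was fitted in both directions versus vehicle.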

[18] = read-out: succinate dehydrogenase complex iron sulfur subunit B (SDHB), SDHB (gene 6390); experiment: LTEA_HepaRG_SDHB: Life Technologies and Expression Analysis (LTEA) Assay for succinate dehydrogenase complex iron sulfur subunit B (SDHB) using HepaRG (AID 2283528)
Method in brief: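 HepaRG, 48 h exposure, 8-pt half-log series from 100 uM in 0.5% DMSO, duplicates. Readout: SDHB mRNA by Fluidigm qRT-PCR vs housekeeping genes; bidirectional fit relative to DMSO.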

[19] = read-out: Nuclear factor NF-kappa-B p105 subunit (Homo sapiens) (UniProt P19838); experiment: LTEA_HepaRG_NFKB1: Life Technologies and Expression Analysis (LTEA) Assay for Nuclear Factor Kappa B Subunit 1 (NFKB1) using HepaRG (AID 2283521);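 further: TaqMan qRT-PCR transcript normalised to ACTB GAPDH and POLR2A housekeeping genes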
Method in brief: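 Differentiated human HepaRG cells were exposed for 48 h in serum-free induction medium to eight concentrations (top 100 uM, half-log steps, 0.5% DMSO), in duplicate. NFKB1 mRNA was measured by TaqMan qRT-PCR, normalized to ACTB/GAPDH/POLR2A, and fitted bidirectionally against DMSO.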

Measured: AC50

Sequence of Cellular tumor antigen p53 (Homo sapiens) (P04637 whole entry, looked up): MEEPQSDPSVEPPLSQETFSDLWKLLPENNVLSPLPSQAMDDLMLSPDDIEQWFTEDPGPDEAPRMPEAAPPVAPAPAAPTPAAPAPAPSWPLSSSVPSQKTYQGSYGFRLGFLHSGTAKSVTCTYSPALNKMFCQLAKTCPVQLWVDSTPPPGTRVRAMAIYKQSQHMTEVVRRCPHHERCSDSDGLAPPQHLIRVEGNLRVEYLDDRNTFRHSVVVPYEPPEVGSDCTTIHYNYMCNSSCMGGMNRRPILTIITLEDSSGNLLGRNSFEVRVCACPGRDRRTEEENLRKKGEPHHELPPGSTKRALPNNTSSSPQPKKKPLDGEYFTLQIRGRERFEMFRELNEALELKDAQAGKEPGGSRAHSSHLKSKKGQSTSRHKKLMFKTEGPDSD
Sequence of Nuclear factor erythroid 2-related factor 2 (Homo sapiens) (Q16236 whole entry, looked up): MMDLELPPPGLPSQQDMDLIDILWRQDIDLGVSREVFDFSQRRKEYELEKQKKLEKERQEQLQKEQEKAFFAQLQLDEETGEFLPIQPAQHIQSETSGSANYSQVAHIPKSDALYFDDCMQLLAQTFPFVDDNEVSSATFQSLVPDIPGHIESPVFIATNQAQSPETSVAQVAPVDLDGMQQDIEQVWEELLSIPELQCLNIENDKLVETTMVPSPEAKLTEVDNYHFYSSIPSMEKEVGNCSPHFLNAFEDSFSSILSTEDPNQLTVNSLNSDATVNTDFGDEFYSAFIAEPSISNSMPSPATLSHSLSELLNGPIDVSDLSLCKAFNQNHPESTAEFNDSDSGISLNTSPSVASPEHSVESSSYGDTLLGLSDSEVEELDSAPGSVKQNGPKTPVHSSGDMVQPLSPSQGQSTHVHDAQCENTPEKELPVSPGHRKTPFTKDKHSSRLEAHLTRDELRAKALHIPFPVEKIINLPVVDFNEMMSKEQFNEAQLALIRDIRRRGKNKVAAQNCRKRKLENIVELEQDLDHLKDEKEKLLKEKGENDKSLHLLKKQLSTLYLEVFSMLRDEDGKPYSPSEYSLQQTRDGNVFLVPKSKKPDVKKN
Sequence of Signal transducer and activator of transcription 3 (Homo sapiens) (P40763 whole entry, looked up): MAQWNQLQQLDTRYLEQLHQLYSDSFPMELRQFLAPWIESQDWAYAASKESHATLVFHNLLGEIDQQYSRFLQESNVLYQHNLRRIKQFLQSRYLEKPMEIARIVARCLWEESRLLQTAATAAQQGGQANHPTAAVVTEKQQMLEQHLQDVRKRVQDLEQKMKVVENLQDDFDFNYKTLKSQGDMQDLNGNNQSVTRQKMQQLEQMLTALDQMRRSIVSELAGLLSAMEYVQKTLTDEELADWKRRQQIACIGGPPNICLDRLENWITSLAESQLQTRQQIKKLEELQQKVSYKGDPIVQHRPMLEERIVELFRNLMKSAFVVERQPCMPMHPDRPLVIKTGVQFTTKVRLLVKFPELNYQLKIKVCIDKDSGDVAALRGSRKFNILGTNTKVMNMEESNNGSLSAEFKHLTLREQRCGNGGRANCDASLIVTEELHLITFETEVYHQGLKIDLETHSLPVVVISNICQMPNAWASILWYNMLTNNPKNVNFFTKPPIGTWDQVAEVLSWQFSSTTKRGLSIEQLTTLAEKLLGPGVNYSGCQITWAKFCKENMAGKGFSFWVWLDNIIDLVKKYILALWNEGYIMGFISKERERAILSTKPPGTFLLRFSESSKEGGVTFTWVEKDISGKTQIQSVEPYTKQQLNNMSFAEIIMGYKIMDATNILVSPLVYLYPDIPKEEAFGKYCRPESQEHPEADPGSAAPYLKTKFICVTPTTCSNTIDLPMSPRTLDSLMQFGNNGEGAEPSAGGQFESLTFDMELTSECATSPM
Sequence of Nuclear factor NF-kappa-B p105 subunit (Homo sapiens) (P19838 whole entry, looked up): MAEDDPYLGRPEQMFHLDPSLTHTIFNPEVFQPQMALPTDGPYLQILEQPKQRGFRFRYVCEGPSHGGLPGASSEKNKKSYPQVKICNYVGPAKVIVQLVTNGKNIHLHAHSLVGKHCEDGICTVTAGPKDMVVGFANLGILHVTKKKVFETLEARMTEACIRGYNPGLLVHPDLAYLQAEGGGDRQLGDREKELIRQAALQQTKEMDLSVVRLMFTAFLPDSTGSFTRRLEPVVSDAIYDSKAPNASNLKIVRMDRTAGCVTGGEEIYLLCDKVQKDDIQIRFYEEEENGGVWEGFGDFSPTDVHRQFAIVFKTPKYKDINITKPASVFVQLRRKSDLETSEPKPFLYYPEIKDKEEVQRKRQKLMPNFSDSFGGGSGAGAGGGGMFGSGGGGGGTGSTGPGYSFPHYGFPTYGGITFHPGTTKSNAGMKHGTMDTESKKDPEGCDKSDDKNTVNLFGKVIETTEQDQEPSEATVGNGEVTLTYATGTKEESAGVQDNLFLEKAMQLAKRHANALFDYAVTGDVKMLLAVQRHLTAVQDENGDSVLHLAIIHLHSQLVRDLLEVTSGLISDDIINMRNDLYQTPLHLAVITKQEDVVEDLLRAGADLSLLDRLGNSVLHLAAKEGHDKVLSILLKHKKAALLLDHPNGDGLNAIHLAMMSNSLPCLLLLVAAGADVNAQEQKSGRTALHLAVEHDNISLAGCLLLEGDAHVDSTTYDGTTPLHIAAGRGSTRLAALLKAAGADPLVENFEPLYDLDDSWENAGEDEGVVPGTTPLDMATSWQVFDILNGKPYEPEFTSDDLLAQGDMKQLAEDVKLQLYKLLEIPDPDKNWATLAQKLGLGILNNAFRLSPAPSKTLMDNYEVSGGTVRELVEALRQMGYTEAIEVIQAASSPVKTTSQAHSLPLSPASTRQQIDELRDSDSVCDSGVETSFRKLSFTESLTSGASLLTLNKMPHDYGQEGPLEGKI

CC1(C)CCC(=Cc2ccc(Cl)cc2)C1(O)Cn1cncn1 (configuration not stated)
inactive: [1] | [2] | [3] | [4] | [5] | [6] | [7] | [8] | [9] | [10] | [11] | [12] | TIMP1, TIMP1 (gene 7076) | [13] | [15] | [17]
active: [14] 24.1 µM | [16] 5.72 µM

COP(=S)(OC)SCn1nnc2ccccc2c1=O
active: [16] 43.2 µM
inactive: [1] | [2] | [3] | [4] | [5] | [6] | [7] | [18] | [8] | [9] | [10] | [11] | [12] | TIMP1, TIMP1 (gene 7076) | [13] | [14] | [15] | [17]

COC(=O)NC(=S)Nc1ccccc1NC(=S)NC(=O)OC
inactive: [1] | [19] | [2] | [3] | [4] | [5] | [6] | [8] | [9] | [10] | [11] | [13] | [14] | [15] | [17]
active: [7] 50 µM | [16] 14.3 µM

CCC(C)n1c(=O)[nH]c(C)c(Br)c1=O (configuration not stated)
inactive: [19] | [2] | [3] | [18] | [11] | [12] | [13] | [15] | [17]
active: [1] 21.1 µM | [4] 19.2 µM | [5] 50 µM | [7] 7.04 µM | [8] 31.8 µM | [9] 29 µM | [10] 24.9 µM | [14] 18.5 µM | [16] 5.95 µM
